Screening data deposited in PubChem BioAssay by several laboratories.
The list is not random: actives were taken first. Their share in the collection is about 1.8%.
Sa RN4220 lethal = kills Staphylococcus aureus RN4220; AID 1259311; 330,000 compounds, 0.33% hits; S. aureus RN4220 growth, OD600, 16 h; inhibition, % (concentration not given with the values); in the data active = inhibition above about 85%;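 note: plate controls were untreated cells for no effect and reference antibiotic for full effect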
Mtb hypoxia rep = inhibitors of hypoxia-regulated fluorescent reporter in Mycobacterium tuberculosis | 300,000 compounds, 0.1% hits | M. tuberculosis hypoxia-regulated fluorescent reporter, fluorescence | fluorescence inhibition, % (test concentration not listed); in the data active = fluorescence inhibition mostly above about 23%, no sharp cut-off; inactive = mostly below about 17%
ugtP null kill = compounds lethal to S. aureus RN4220 ugtP deletion mutant. OD600 growth, 16 h. growth inhibition, % (no concentration beside the values). 330,000 compounds, 0.54% hits; in the data active = growth inhibition above about 68%;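 note: plate controls were untreated wells for no effect and antibiotic for full effect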
DUSP3 inh = inhibitors of human VHR1 phosphatase (DUSP3); 290,000 compounds, 0.52% hits; recombinant VHR phosphatase, pNPP absorbance; inhibition, % at 13.3 µM; P51452; in the data active = inhibition above about 50%
Target sequence (P51452 whole entry, looked up): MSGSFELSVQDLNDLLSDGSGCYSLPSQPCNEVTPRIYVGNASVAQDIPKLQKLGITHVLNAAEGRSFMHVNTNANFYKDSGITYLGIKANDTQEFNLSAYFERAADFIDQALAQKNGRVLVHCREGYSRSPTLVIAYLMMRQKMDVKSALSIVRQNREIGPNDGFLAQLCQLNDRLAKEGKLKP
PriA SSB inh = inhibitors of Klebsiella pneumoniae PriA binding to SSB C-terminal tail. inhibition, % at 33 µM. 430,000 compounds, 0.6% hits. AlphaScreen SSBct-PriA binding, biotinylated peptide; in the data active = inhibition mostly above about 37%, no sharp cut-off; inactive = mostly below about 20%;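 note: plate controls were negative control peptide for no effect and reference peptide for full effect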
PfHsp40 rescue = restores yeast growth despite PfHsp40 toxicity; growth rescue, % at 12.5 µM; 340,000 compounds, 0.68% hits; S. cerevisiae expressing PfHsp40, growth rescue, ATP luminescence; in the data active = growth rescue above about 28%, passing the limit was not always enough; inconclusive = no clear call, values can overlap the other calls;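 note: yeast W303a lacking pdr1 and pdr3 grown in galactose medium; growth measured after three days at 30 °C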
An asterisk follows results filed as active; u = inconclusive; x = not tested or not shown; ! = a repeat was not active.

SMILES | Sa RN4220 lethal | Mtb hypoxia rep | ugtP null kill | DUSP3 inh | PriA SSB inh | PfHsp40 rescue
O=C(NNc1ccc(C(F)(F)F)cc1[N+](=O)[O-])c1ccc(NS(=O)(=O)c2ccc(F)cc2)cc1 | -1 | 2 | -18 | -7 | 60* | 1
COc1ccc(-c2cn3cc(C)ccc3n2)cc1Br | 11 | 8 | -4 | 10 | 19 | 2
COC(=O)N1C(C)C=C[C@]1(Cc1ccccc1)C(=O)NCCCNc1ncc(C(F)(F)F)cc1Cl (stereo partly specified) | -4 | -1 | -35 | x | x | x
C/C(=N\Nc1nc2ccccc2s1)c1ccc(Br)s1 | x | x | x | 17 | x | 145*
COc1ccccc1-c1cc2c(SCC(=O)Nc3ccccc3Cl)nccn2n1 | x | x | x | x | -24 | x
Cn1nc(CNC(=O)c2ccccc2Br)cc1-c1ccccn1 | x | x | x | x | 8 | x
Cc1nn(-c2ccccc2)c2nc(=O)n(-c3ccccc3)cc12 | 1 | 18 | 5 | 56* | -10 | 0
CCN(C(=O)CSc1nnc(CNc2cccc(OC)c2)n1C1CCCCC1)C1CCS(=O)(=O)C1 (stereo unspecified) | 0 | 8 | 5 | 55* | 7 | 0
COc1ccc(C=NNC(=O)c2cc(O)c(O)c(O)c2)cc1COc1ccc(C(=O)OCC(C)C)cc1 | 26 | 5 | 99* | x | -6 | x
O=C(CSc1ccc(-c2ccccn2)nn1)NC1CCCCC1 | 5 | 13 | 0 | 2 | 72*! | 320*
Cc1nn(CCC(N)=S)c2nc(-c3cccs3)cc(C(F)(F)F)c12 | 0 | 4 | -18 | -26 | -2 | 223*
O=C(C/C=N\O)Nc1ccc(Oc2ccccc2)cc1 | x | x | x | 23 | x | 46*
OCC#CCSc1nnc(-c2cccc3ccccc23)o1 | 9 | 54* | -5 | x | -35 | 0
C=CSc1sc(Cl)c(N2CCOCC2)c1[N+](=O)[O-] | 6 | 4 | 12 | 24 | 18 | x
Cc1ccc(NC(=O)CSc2ccc(-c3ccccn3)nn2)cc1F | 1 | -1 | 1 | 15 | 26 | 1
O=C1CC(O)(C(F)F)Oc2ccc3ccccc3c21 (stereo unspecified) | 1 | x | -13 | 11 | -3 | 0
O=C(CN1CCN(Cc2ccccc2)C1=O)NCCCN1CCOCC1 | 2 | 3 | 3 | 50* | -12 | -1
CCCc1nc(Cc2nc3ccccc3[nH]2)no1 | x | x | x | x | 4 | x
COc1ccc(CCC(=O)NC(C)c2ccccc2)cc1OC (stereo unspecified) | 0 | -15 | -3 | 57* | -21 | -1
S=c1[nH]nc(-c2ccccc2)n1N=Cc1ccc(Cl)cc1 | 24 | 1 | 3 | x | -1 | x
Cc1ccc(N=Nc2cc(C)ccc2N)cc1 | 7 | 4 | 9 | -6 | 93* | 4
O=C(O)C(Cc1ccccc1)n1c(=S)[nH]c2ccccc2c1=O (stereo unspecified) | 4 | 1 | 4 | 16 | 9 | 0
CCOC1OC(C(=O)Nc2ccccc2)=CC(C)C1CCCO (stereo unspecified) | 8 | 3 | 2 | x | x | x
Cc1cccc(N=Cc2[nH]c3ccc(Br)c(Cl)c3c2O)c1 | 35 | 19 | 100* | -4 | -16 | 1
CCOC(=O)c1ccccc1NC(=O)CSc1ncc(-c2ccccc2)[nH]1 | x | x | x | x | -12 | x
SMILES | Sa RN4220 lethal | Mtb hypoxia rep | ugtP null kill | DUSP3 inh | PriA SSB inh | PfHsp40 rescue
Cc1cc(C)c(OCC(=O)Nc2cccc(NC(=O)c3ccco3)c2)c(Br)c1 | 32 | 24 | -6 | 29 | 10 | 122*
O=C(Cc1cc(=O)[nH]c(SCc2cccc(Cl)c2)n1)NCCC1=CCCCC1 | x | x | x | x | 40* | x
CCN1C(=O)Cc2cc(NC(=O)c3ccccc3F)ccc21 | x | x | x | x | 12 | x
Cc1cccc(/C=C/C(=O)c2ccc([N+](=O)[O-])o2)c1 | x | x | x | x | 2 | -2
C=CCOc1nc2c(c(=O)n(C)c(=O)n2C)n1Cc1ccccc1Cl | 4 | 7 | 8 | 16 | -6 | 0
Cc1ccc(S(=O)(=O)Nc2c(C)cc([N+](=O)[O-])cc2C)cc1 | x | x | x | x | -7 | 4
CSc1ccc(/C=C(\C#N)C(=O)NC2CCCCC2C)cc1 (stereo unspecified) | -2 | -1 | -25 | 1 | 2 | 0
Cc1ccc(C(=O)Nc2ccc(Br)c(C(F)(F)F)c2)cc1 | 61 | 25 | 91* | 13 | -43 | 0
COc1ccc2nc(N(CCCn3ccnc3)C(=O)/C=C/c3cccs3)sc2c1 | x | x | x | x | 53* | x
CCN(CC)CCC(c1ccc(N(C)C)cc1)c1c(OC)cc(OC)c2c(-c3ccccc3)cc(=O)oc12 (stereo unspecified) | -1 | -2 | -2 | 7 | 87* | -1
CC(=O)Nc1ccc(-c2csc(Nc3ccccn3)n2)cc1 | -2 | 2 | 26 | 29 | 14 | -2
Cc1cccc(C)c1N1C(=O)C2ON(c3ccccc3)C(c3ccncc3)C2C1=O (stereo unspecified) | 2 | 1 | -3 | 20 | 3 | 254*
